PubChem BioAssay AID1159580 (chemical genetic matrix, 2015)
Out of some 5,500 compounds screened, about 2,000 (36%) were called active. About 18% were inconclusive and are not listed. Cut-off read from the data, not from the text of the source: active = normalized growth mostly below about 0.91 (no sharp cut-off); inconclusive = no clear call, values can overlap the other calls; inactive = mostly above about 0.92. The list shows a part of the results.

Assay: chemical genetic growth profiling, strain panel (AID 1159580);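 note: tested at 20 µM; growth read once vehicle control cultures reached saturation at 30 °C; 1 = growth at the plate median or of vehicle wells; lower values mean less growth of the strain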
Conditions: growth OD

Measured: normalized growth

CCc1cc(C(N)=S)ccn1
inactive: S. cerevisiae deletion strains, locus YJR066W, strain TOR1, active compounds read low 1 | S. cerevisiae deletion strains, locus YKL009W, strain mrt4, active compounds read low 0.966 | S. cerevisiae deletion strains, locus YKL068W, active compounds read low 0.975 | S. cerevisiae deletion strains, locus YKL085W, strain MDH1 (second series), active compounds read low 0.964 | S. cerevisiae deletion strains, locus YKL085W, strain MDH1, active compounds read low 0.964 | S. cerevisiae deletion strains, locus YKL160W, strain elf1, active compounds read low 1.05 | S. cerevisiae deletion strains, locus YKL190W, strain CNB1, active compounds read low 0.991 | S. cerevisiae deletion strains, locus YKR001C, strain vps1, active compounds read low 0.955 | S. cerevisiae deletion strains, locus YKR026C, strain gcn3, active compounds read low 1 | S. cerevisiae deletion strains, locus YKR091W, strain srl3, active compounds read low 1.01 | S. cerevisiae deletion strains, locus YLL001W, strain dnm1, active compounds read low 1.04 | S. cerevisiae deletion strains, locus YLL026W, active compounds read low 1 | S. cerevisiae deletion strains, locus YLL041C, strain sdh2, active compounds read low 1 | S. cerevisiae deletion strains, locus YLR027C, strain aat2, active compounds read low 0.987 | S. cerevisiae deletion strains, locus YLR039C, strain RIC1, active compounds read low 0.939 | S. cerevisiae deletion strains, locus YLR058C, strain SHM2, active compounds read low 0.978 | S. cerevisiae deletion strains, locus YLR102C, strain apc9, active compounds read low 0.994 | S. cerevisiae deletion strains, locus YLR113W, strain HOG1, active compounds read low 1.04 | S. cerevisiae deletion strains, locus YLR221C, strain rsa3, active compounds read low 1.02 | S. cerevisiae deletion strains, locus YLR258W, strain gsy2, active compounds read low 1 | S. cerevisiae deletion strains, locus YLR262C, strain YPT6 (second series), active compounds read low 1.04 | S. cerevisiae deletion strains, locus YLR262C, strain YPT6, active compounds read low 0.937 | S. cerevisiae deletion strains, locus YLR268W, strain sec22, active compounds read low 0.977 | S. cerevisiae deletion strains, locus YLR320W, strain mms22, active compounds read low 1.04 | S. cerevisiae deletion strains, locus YLR330W, strain CHS5, active compounds read low 0.984 | S. cerevisiae deletion strains, locus YLR342W, strain FKS1 (second series), active compounds read low 1.03 | S. cerevisiae deletion strains, locus YLR342W, strain FKS1, active compounds read low 1.01 | S. cerevisiae deletion strains, locus YLR357W, strain rsc2, active compounds read low 0.99 | S. cerevisiae deletion strains, locus YLR370C, strain arc18, active compounds read low 1 | S. cerevisiae deletion strains, locus YLR371W, strain rom2, active compounds read low 0.991 | S. cerevisiae deletion strains, locus YLR384C, strain iki3, active compounds read low 1 | S. cerevisiae deletion strains, locus YLR418C, strain cdc73, active compounds read low 0.999 | S. cerevisiae deletion strains, locus YML016C, strain PPZ1, active compounds read low 0.99 | S. cerevisiae deletion strains, locus YML032C, strain rad52, active compounds read low 0.973 | S. cerevisiae deletion strains, locus YML120C, strain ndi1, active compounds read low 1.02 | S. cerevisiae deletion strains, locus YML124C, strain tub3, active compounds read low 0.987 | S. cerevisiae deletion strains, locus YMR058W, strain fet3, active compounds read low 1.01 | S. cerevisiae deletion strains, locus YMR078C, strain ctf18, active compounds read low 0.978 | S. cerevisiae deletion strains, locus YMR125W, strain sto1, active compounds read low 1 | S. cerevisiae deletion strains, locus YMR129W, active compounds read low 0.996 | S. cerevisiae deletion strains, locus YMR205C, strain PFK2, active compounds read low 1.07 | S. cerevisiae deletion strains, locus YMR223W, strain ubp8, active compounds read low 1.03 | S. cerevisiae deletion strains, locus YMR231W, strain pep5, active compounds read low 1 | S. cerevisiae deletion strains, locus YMR263W, strain SAP30, active compounds read low 0.982 | S. cerevisiae deletion strains, locus YMR307W, strain GAS1, active compounds read low 1.06 | S. cerevisiae deletion strains, locus YNL067W, strain RPL9B, active compounds read low 0.954 | S. cerevisiae deletion strains, locus YNL071W, strain lat1, active compounds read low 1.01 | S. cerevisiae deletion strains, locus YNL128W, strain TEP1, active compounds read low 0.985 | S. cerevisiae deletion strains, locus YNL183C, strain NPR1, active compounds read low 0.999 | S. cerevisiae deletion strains, locus YNL209W, strain ssb2, active compounds read low 1.01 | S. cerevisiae deletion strains, locus YNL233W, strain BNI4, active compounds read low 0.963 | S. cerevisiae deletion strains, locus YNL248C, strain rpa49, active compounds read low 1 | S. cerevisiae deletion strains, locus YNL250W, strain rad50, active compounds read low 0.964 | S. cerevisiae deletion strains, locus YNL271C, strain bni1, active compounds read low 0.971 | S. cerevisiae deletion strains, locus YNL298W, strain CLA4, active compounds read low 0.978 | S. cerevisiae deletion strains, locus YNL307C, strain MCK1, active compounds read low 0.985 | S. cerevisiae deletion strains, locus YNL322C, strain KRE1 (second series), active compounds read low 1.03 | S. cerevisiae deletion strains, locus YNR049C, strain mso1, active compounds read low 1 | S. cerevisiae deletion strains, locus YNR052C, strain pop2, active compounds read low 0.993 | S. cerevisiae deletion strains, locus YOL006C, strain TOP1, active compounds read low 0.995 | S. cerevisiae deletion strains, locus YOL012C, strain htz1 1.05 | S. cerevisiae deletion strains, locus YOL147C, strain pex11, active compounds read low 0.988 | S. cerevisiae deletion strains, locus YOR001W, strain rrp6, active compounds read low 0.965 | S. cerevisiae deletion strains, locus YOR061W, strain CKA2, active compounds read low 0.96 | S. cerevisiae deletion strains, locus YOR069W, strain VPS5, active compounds read low 0.998 | S. cerevisiae deletion strains, locus YOR070C, strain gyp1, active compounds read low 1.01 | S. cerevisiae deletion strains, locus YOR080W, strain dia2, active compounds read low 0.998 | S. cerevisiae deletion strains, locus YOR083W, strain WHI5, active compounds read low 1.05 | S. cerevisiae deletion strains, locus YOR106W, strain vam3, active compounds read low 1.06 | S. cerevisiae deletion strains, locus YOR136W, strain idh2, active compounds read low 0.984 | S. cerevisiae deletion strains, locus YOR144C, strain elg1, active compounds read low 0.985 | S. cerevisiae deletion strains, locus YOR184W, strain ser1, active compounds read low 1.01 | S. cerevisiae deletion strains, locus YOR231W, strain MKK1, active compounds read low 1.07 | S. cerevisiae deletion strains, locus YOR265W, strain rbl2, active compounds read low 1.03 | S. cerevisiae deletion strains, locus YOR270C, strain vph1, active compounds read low 1.03 | S. cerevisiae deletion strains, locus YOR290C, strain snf2, active compounds read low 1.01 | S. cerevisiae deletion strains, locus YOR316C, strain cot1, active compounds read low 0.981 | S. cerevisiae deletion strains, locus YPL051W, strain arl3, active compounds read low 0.998 | S. cerevisiae deletion strains, locus YPL078C, strain atp4, active compounds read low 1.01 | S. cerevisiae deletion strains, locus YPL106C, strain sse1, active compounds read low 1.02 | S. cerevisiae deletion strains, locus YPL240C, strain hsp82, active compounds read low 0.982 | S. cerevisiae deletion strains, locus YPL256C, strain CLN2, active compounds read low 1.15 | S. cerevisiae deletion strains, locus YPR119W, strain clb2, active compounds read low 0.986 | S. cerevisiae deletion strains, locus YPR141C, strain kar3, active compounds read low 0.974 | S. cerevisiae deletion strains, locus YPR163C, strain tif3, active compounds read low 0.986 | S. cerevisiae deletion strains, locus YPR167C, strain met16, active compounds read low 0.989 | S. cerevisiae deletion strains, strain wtn01, active compounds read low 0.995 | S. cerevisiae strains, strain wild type, active compounds read low 0.986
